# Test results from PubChem BioAssay (Tox21).
# Inconclusive results are not listed. Where a call stands in place of a potency, no number is given. The source made the active and inactive calls. The call rests on the fitted dose curve. Positions of bridges follow the written chain, without caps; N, C: chain ends. Non-standard residues stand in square brackets, D forms with d. Residues, ends and D or L forms follow the SMILES beside them. hArg = N=C(N)NCCCC[C@H](N)C(=O)O; Mpa = O=C(O)CCS
# Biological target: Acetylcholinesterase (Homo sapiens) (UniProt P22303)
# Assay: Acetylcholinesterase (AChE) small molecule antagonists: colormetric cell-based qHTS assay (AID 1347395); further: nearly all actives have a fitted effect of over 30% in size
# Settings: SH-SY5Y cells AChE activity, colorimetric (Ellman); series mostly up to 115 µM
# Method in brief: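 Neuroblastoma line SH-SY5Y supplied the enzyme; cells were preincubated with compound for 30 min at 37 C and 5% CO2. Acetylthiocholine with DTNB was then added for 90 min at 37 C, and thiocholine was measured by colour.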
# Sequence of Acetylcholinesterase (Homo sapiens) (P22303 whole entry, looked up): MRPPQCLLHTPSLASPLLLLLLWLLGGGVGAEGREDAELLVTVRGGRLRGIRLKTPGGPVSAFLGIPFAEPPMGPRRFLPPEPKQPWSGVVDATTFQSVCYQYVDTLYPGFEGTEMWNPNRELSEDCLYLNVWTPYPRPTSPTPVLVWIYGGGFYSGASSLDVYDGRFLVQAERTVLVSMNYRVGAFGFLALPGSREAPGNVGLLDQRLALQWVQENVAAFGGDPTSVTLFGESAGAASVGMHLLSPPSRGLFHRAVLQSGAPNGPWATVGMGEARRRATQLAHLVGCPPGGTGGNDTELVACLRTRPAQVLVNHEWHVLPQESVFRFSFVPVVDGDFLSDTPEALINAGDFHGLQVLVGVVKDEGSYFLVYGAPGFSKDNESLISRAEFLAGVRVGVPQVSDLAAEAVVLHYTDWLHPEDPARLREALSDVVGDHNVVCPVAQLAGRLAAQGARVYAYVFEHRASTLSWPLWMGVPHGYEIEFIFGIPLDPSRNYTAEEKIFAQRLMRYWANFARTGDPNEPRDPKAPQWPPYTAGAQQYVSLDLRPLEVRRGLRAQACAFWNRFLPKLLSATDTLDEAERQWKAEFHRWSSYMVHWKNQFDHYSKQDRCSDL
Structure (SMILES),Potency,outcome
CC(=O)OC1CC(C)OC(C)O1 (stereo not given),inactive,–
Cc1noc(NS(=O)(=O)c2ccc(N)cc2)c1C,inactive,–
CN(C)Cc1ccccc1O,inactive,–
CCOC(=O)Cc1cccc2ccccc12,inactive,–
CC(=O)/C(C)=C/C1C(C)=CCCC1(C)C (stereo not given),inactive,–
CCc1cccc(O)c1,inactive,–
COc1ccc(-n2nc(CCC(=O)N(C)O)cc2-c2ccc(Cl)cc2)cc1,inactive,–
CCCCOC(O)CC (stereo not given),inactive,–
CCOC(=O)c1ccccc1C,inactive,–
CN1Cc2c(N)cccc2C(c2ccccc2)C1 (stereo not given),inactive,–
CCCCCCCCCCCCCO,inactive,–
Fc1ccc(C(c2ccc(F)cc2)N2CCNCC2)cc1,inactive,–
CC(C)(C)OC=O,inactive,–
CC(=O)OCC(=O)[C@@]1(O)CCC2C3CCC4=CC(=O)CC[C@]4(C)C3[C@@H](O)C[C@@]21C (stereo not given in full),inactive,–
CC(C)Cc1ccc(C(C)C(=O)O)cc1 (stereo not given),inactive,–
CN(Cc1cnc2nc(N)nc(N)c2n1)c1ccc(C(=O)N[C@@H](CCC(=O)O)C(=O)O)cc1,inactive,–
CCCCCCCCCC(=O)O,inactive,–
C[N+](C)(C)CCO,–,inactive
C1CCN(CN2CCCCC2)CC1,inactive,–
CCOC(=O)C1OC1c1ccccc1 (stereo not given),inactive,–

Structure (SMILES),Potency,outcome
NC(=O)[C@@H]1CSSCCC(=O)N[C@@H](CCCCN=C(N)N)C(=O)NCC(=O)N[C@@H](CC(=O)O)C(=O)N[C@@H](Cc2c[nH]c3ccccc23)C(=O)N2CCC[C@H]2C(=O)N1 ([Mpa][hArg]GDWPC-NH2; disulfide 1-7),inactive,–
Clc1ccc2c(c1)Nc1ccccc1S2,inactive,–
CCCCC1(COC(=O)CCC(=O)O)C(=O)N(c2ccccc2)N(c2ccccc2)C1=O,inactive,–
ON=C1CCCCC1,inactive,–
CCCCCCCC/C=C\CCCCCCCC(=O)OC(CO)CO,inactive,–
COC(=O)C(C)O (stereo not given),inactive,–
Cc1ccc(C(C)(C)C)c(O)c1,inactive,–
CC(=O)OCCCc1ccccc1,inactive,–
O=C(O)c1cc(O)c(O)c(O)c1,inactive,–
Nc1ccc2c(c1)C(=O)c1ccccc1C2=O,inactive,–
CC1CCC(C(C)CS)CC1S (stereo not given),inactive,–
CCN(CC)C(=O)c1ccc(O)c(OC)c1,inactive,–
c1ccc2c(c1)-c1ccc3ccc4cccc5cc-2c1c3c45,inactive,–
CO[C@@]1(NC(=O)CSCC#N)C(=O)N2C(C(=O)O)=C(CSc3nnnn3C)CS[C@@H]21,inactive,–
O=C(CC(C(=O)OC1CCCCC1)S(=O)(=O)O)OC1CCCCC1 (stereo not given),inactive,–
CC/C=C\CCCCCO,inactive,–
O=C1OCCN1/N=C/c1ccc([N+](=O)[O-])o1,inactive,–
C=CCNC(N)=S,inactive,–
Cc1nnc(NS(=O)(=O)c2ccc(N)cc2)s1,inactive,–
C[C@]12CC[C@H]3[C@@H](CCC4=CC(=O)CC[C@@]43C)[C@@H]1CC[C@@H]2C(=O)CO,inactive,–

# Biological target: Acetylcholinesterase (Homo sapiens) (UniProt P22303)
# Assay: Acetylcholinesterase (AChE) small molecule antagonists: enzyme-based qHTS assay (AID 1347397); further: nearly all actives have a fitted effect of over 55% in size
# Settings: Potency: AChE enzyme activity inhibition; outcome: AChE enzyme activity inhibition; series mostly up to 115 µM
# Method in brief: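 Human recombinant acetylcholinesterase; substrate acetylthiocholine; thiocholine quantified with DTNB (colorimetric). Compound preincubation 30 min RT; reaction 10 min RT.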
Structure (SMILES),Potency,outcome
CC(=O)OC1CC(C)OC(C)O1 (stereo not given),inactive,–
Cc1noc(NS(=O)(=O)c2ccc(N)cc2)c1C,inactive,–
CN(C)Cc1ccccc1O,inactive,–
CCOC(=O)Cc1cccc2ccccc12,inactive,–
CC(=O)/C(C)=C/C1C(C)=CCCC1(C)C (stereo not given),inactive,–
CCc1cccc(O)c1,inactive,–
COc1ccc(-n2nc(CCC(=O)N(C)O)cc2-c2ccc(Cl)cc2)cc1,inactive,–
CCCCOC(O)CC (stereo not given),inactive,–
CCOC(=O)c1ccccc1C,inactive,–
CN1Cc2c(N)cccc2C(c2ccccc2)C1 (stereo not given),inactive,–
CCCCCCCCCCCCCO,inactive,–
Fc1ccc(C(c2ccc(F)cc2)N2CCNCC2)cc1,inactive,–
CC(C)(C)OC=O,inactive,–
CC(=O)OCC(=O)[C@@]1(O)CCC2C3CCC4=CC(=O)CC[C@]4(C)C3[C@@H](O)C[C@@]21C (stereo not given in full),inactive,–
CC(C)Cc1ccc(C(C)C(=O)O)cc1 (stereo not given),inactive,–
CN(Cc1cnc2nc(N)nc(N)c2n1)c1ccc(C(=O)N[C@@H](CCC(=O)O)C(=O)O)cc1,inactive,–
CCCCCCCCCC(=O)O,inactive,–
C[N+](C)(C)CCO,–,inactive
C1CCN(CN2CCCCC2)CC1,inactive,–
CCOC(=O)C1OC1c1ccccc1 (stereo not given),inactive,–

Structure (SMILES),Potency,outcome
NC(=O)[C@@H]1CSSCCC(=O)N[C@@H](CCCCN=C(N)N)C(=O)NCC(=O)N[C@@H](CC(=O)O)C(=O)N[C@@H](Cc2c[nH]c3ccccc23)C(=O)N2CCC[C@H]2C(=O)N1 ([Mpa][hArg]GDWPC-NH2; disulfide 1-7),inactive,–
Clc1ccc2c(c1)Nc1ccccc1S2,inactive,–
CCCCC1(COC(=O)CCC(=O)O)C(=O)N(c2ccccc2)N(c2ccccc2)C1=O,inactive,–
ON=C1CCCCC1,inactive,–
CCCCCCCC/C=C\CCCCCCCC(=O)OC(CO)CO,inactive,–
COC(=O)C(C)O (stereo not given),inactive,–
Cc1ccc(C(C)(C)C)c(O)c1,inactive,–
CC(=O)OCCCc1ccccc1,inactive,–
O=C(O)c1cc(O)c(O)c(O)c1,inactive,–
Nc1ccc2c(c1)C(=O)c1ccccc1C2=O,inactive,–
CC1CCC(C(C)CS)CC1S (stereo not given),inactive,–
CCN(CC)C(=O)c1ccc(O)c(OC)c1,inactive,–
c1ccc2c(c1)-c1ccc3ccc4cccc5cc-2c1c3c45,inactive,–
CO[C@@]1(NC(=O)CSCC#N)C(=O)N2C(C(=O)O)=C(CSc3nnnn3C)CS[C@@H]21,inactive,–
O=C(CC(C(=O)OC1CCCCC1)S(=O)(=O)O)OC1CCCCC1 (stereo not given),inactive,–
CC/C=C\CCCCCO,inactive,–
O=C1OCCN1/N=C/c1ccc([N+](=O)[O-])o1,inactive,–
C=CCNC(N)=S,inactive,–
Cc1nnc(NS(=O)(=O)c2ccc(N)cc2)s1,inactive,–
C[C@]12CC[C@H]3[C@@H](CCC4=CC(=O)CC[C@@]43C)[C@@H]1CC[C@@H]2C(=O)CO,inactive,–
